# Laboratory results taken from the supplement of paper PMC3545927.
# The other results are listed elsewhere or left out. The hit rate among all sequences tested is not known here.
# B1: HC408 (peptide)
# chain: CAGIVPAKSVAGNASASA
# B2: FS-2846 (peptide)
# chain: CARWRRVAVGAGNASASA
# B3: FS-2111 (peptide)
# chain: CARWRRSAPGAGNASASA
# B4: HC2544 (peptide)
# chain: CASTPCSAILAGNASASA
# B5: FS-3132 (peptide)
# chain: CARWRRHQEGAGNASASA
# B6: HC2558 (peptide)
# chain: CASTPCSATLAGNASASA
# B7: FS-3133 (peptide)
# chain: CARWRRSDILAGNASASA
# B8: HC298 (peptide)
# chain: CALYVGDLCGAGNASASA
# B9: HC438 (peptide)
# chain: CAMNSTGFTKAGNASASA
# B10: HC1332 (peptide)
# chain: CAALAELATRAGNASASA
# B11: FS-2510 (peptide)
# chain: CARQRRALERAGNASASA
# B12: FS-2175 (peptide)
# chain: CARQVRYLEKAGNASASA
# B13: FS-2173 (peptide)
# chain: CARQRRDLLNAGNASASA
# B14: FS-2761 (peptide)
# chain: CARQRRGEERAGNASASA
# B15: FS-1769 (peptide)
# chain: CARQRRALEKAGNASASA
# B16: FS-2584 (peptide)
# chain: CARQKKAAEKAGNASASA
# B17: HC2376 (peptide)
# chain: CAEVPCHGPSAGNASASA
# B18: HC1412 (peptide)
# chain: CALSVEEACSAGNASASA
# B19: FS-1258 (peptide)
# chain: CARHRRPRRVAGNASASA
# B20: FS-849 (peptide)
# chain: CAQRHRQGRVAGNASASA
# B21: FS-1495 (peptide)
# chain: CATNNRKIRVAGNASASA
# B22: FS-121 (peptide)
# chain: CADIARARRVAGNASASA
# B23: FS-36 (peptide)
# chain: CAISRRQRRVAGNASASA
# B24: FS-677 (peptide)
# chain: CAKNQRKIRIAGNASASA
# B25: FS-499 (peptide)
# chain: CASHRRQRRVAGNASASA
# B26: HC157 (peptide)
# chain: CAEVVTYTWVAGNASASA
# B27: HC1115 (peptide)
# chain: CAGEGAVQWMAGNASASA
# B28: HC278 (peptide)
# chain: CAASRCWVAMAGNASASA
# B29: FS-1816 (peptide)
# chain: CAVVARSVNGAGNASASA
# B30: FS-1662 (peptide)
# chain: CAVRRRVQRMAGNASASA
# B31: FS-3143 (peptide)
# chain: CAVRRRAADQAGNASASA
# B32: FS-2856 (peptide)
# chain: CAVRRRSVQQAGNASASA
# B33: HC2324 (peptide)
# chain: CAEIPCHRPSAGNASASA
# B34: FS-58 (peptide)
# chain: CALRTRPRRFAGNASASA
# B35: FS-820 (peptide)
# chain: CALHQRVRRFAGNASASA
# B36: HC1300 (peptide)
# chain: CARRFAQALPAGNASASA
# B37: FS-3046 (peptide)
# chain: CARRFRAALGAGNASASA
# B38: FS-1073 (peptide)
# chain: CARRFRPRRSAGNASASA
# B39: HC1469 (peptide)
# chain: CAPGQRVEFLAGNASASA
# B40: FS-1072 (peptide)
# chain: CARRFRPRRFAGNASASA
# B41: HC44 (peptide)
# chain: CATTPLSGSWAGNASASA
# B42: HC2582 (peptide)
# chain: CASTPCSAHQAGNASASA
# B43: HC650 (peptide)
# chain: CAMETKLITWAGNASASA
# Target: furin, P09958
# Assay: furin cleavage Z-score vs untreated control; higher = more cleavage, active = 3.5 or more, inactive = 1 or less, 8 variable residues between constant flanks
# Procedure, shortened: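 Magnetic beads held 8-mer peptides by the N-terminus, each fused to a cDNA oligonucleotide, and purified furin was added for 7.5, 15 or 30 min. Released DNA was sequenced after PCR adapter tagging. The cleavage Z-score is the log count relative to furin-free reactions, lowess-adjusted and divided by median absolute deviation.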
# 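Further: purified furin at 1:10 enzyme:substrate in 50 mM HEPES pH 7.5.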
# Sequence of furin, P09958 (P09958 whole entry): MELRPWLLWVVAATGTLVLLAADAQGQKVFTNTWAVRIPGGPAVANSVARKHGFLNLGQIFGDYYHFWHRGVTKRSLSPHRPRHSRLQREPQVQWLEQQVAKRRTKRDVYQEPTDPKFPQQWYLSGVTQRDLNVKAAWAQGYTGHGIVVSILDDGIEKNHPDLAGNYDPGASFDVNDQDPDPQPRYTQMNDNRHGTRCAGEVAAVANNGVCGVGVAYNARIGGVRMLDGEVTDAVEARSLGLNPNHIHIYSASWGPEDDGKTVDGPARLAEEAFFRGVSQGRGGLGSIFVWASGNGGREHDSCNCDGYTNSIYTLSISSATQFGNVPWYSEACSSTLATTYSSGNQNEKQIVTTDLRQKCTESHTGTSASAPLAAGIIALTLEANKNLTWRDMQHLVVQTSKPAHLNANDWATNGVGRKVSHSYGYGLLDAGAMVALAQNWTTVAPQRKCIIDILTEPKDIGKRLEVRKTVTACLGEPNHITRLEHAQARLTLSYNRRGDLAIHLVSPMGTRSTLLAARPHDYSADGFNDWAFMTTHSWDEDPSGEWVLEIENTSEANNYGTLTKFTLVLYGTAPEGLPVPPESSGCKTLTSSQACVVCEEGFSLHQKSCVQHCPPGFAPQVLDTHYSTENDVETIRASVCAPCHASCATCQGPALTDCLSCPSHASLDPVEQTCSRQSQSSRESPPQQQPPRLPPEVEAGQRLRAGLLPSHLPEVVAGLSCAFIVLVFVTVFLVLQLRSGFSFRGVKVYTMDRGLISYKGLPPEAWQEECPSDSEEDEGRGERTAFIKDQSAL
Sequence,furin cleavage Z-score (7.5 min),furin cleavage Z-score (15 min),furin cleavage Z-score (30 min)
B1,-0.985 (inactive),0.152 (inactive),0.898 (inactive)
B2,0.992 (inactive),1.04,3.3
B3,8.14 (active),8.62 (active),5.76 (active)
B4,1.05,1.22,0.242 (inactive)
B5,0.592 (inactive),1.08,1.98
B6,0.0385 (inactive),-0.233 (inactive),-0.615 (inactive)
B7,1.69,5.44 (active),6.95 (active)
B8,-1.6 (inactive),-0.331 (inactive),-1.76 (inactive)
B9,0.142 (inactive),-0.334 (inactive),0.353 (inactive)
B10,-0.307 (inactive),-0.0975 (inactive),-0.283 (inactive)
B11,7.27 (active),9.89 (active),9.73 (active)
B12,0.662 (inactive),1.05,1.72
B13,6.3 (active),11.7 (active),11.3 (active)
B14,2.18,0.285 (inactive),0.208 (inactive)
B15,5.5 (active),5.75 (active),6.8 (active)
B16,-1.07 (inactive),-0.974 (inactive),1.2
B17,-0.0304 (inactive),0.46 (inactive),-1.34 (inactive)
B18,-1.32 (inactive),0.888 (inactive),-0.38 (inactive)
B19,3.43,4.61 (active),4.95 (active)
B20,-0.109 (inactive),1.55,0.481 (inactive)
B21,2.37,4.37 (active),4.34 (active)
B22,-0.464 (inactive),-0.299 (inactive),0.591 (inactive)

Sequence,furin cleavage Z-score (7.5 min),furin cleavage Z-score (15 min),furin cleavage Z-score (30 min)
B23,5.61 (active),5.68 (active),6.35 (active)
B24,-0.0796 (inactive),0.212 (inactive),1.01
B25,7.8 (active),8.25 (active),6.5 (active)
B26,-1.14 (inactive),-2.61 (inactive),-1.31 (inactive)
B27,-1.9 (inactive),-0.502 (inactive),-1.06 (inactive)
B28,1.39,-0.873 (inactive),1.5
B29,-0.0409 (inactive),0.74 (inactive),1.63
B30,9.65 (active),8.64 (active),6.99 (active)
B31,-0.697 (inactive),0.216 (inactive),1.49
B32,3.6 (active),4.13 (active),4.51 (active)
B33,1.27,0.0659 (inactive),-0.381 (inactive)
B34,10.2 (active),12.6 (active),10.4 (active)
B35,8.84 (active),10.6 (active),9.12 (active)
B36,0.481 (inactive),1.31,-0.76 (inactive)
B37,-0.151 (inactive),-1.57 (inactive),1.09
B38,10.2 (active),9.93 (active),8.02 (active)
B39,-0.0222 (inactive),-0.699 (inactive),-1.16 (inactive)
B40,9 (active),10.6 (active),9.46 (active)
B41,-0.768 (inactive),-0.103 (inactive),0.0356 (inactive)
B42,-0.092 (inactive),-1.41 (inactive),-0.516 (inactive)
B43,-0.69 (inactive),-0.554 (inactive),-0.78 (inactive)
